Source: PubChem BioAssay

Tested on: XIP peptide (Xip251-270)
Experiment: small-molecule binders of XIP peptide, primary screen, biochemical, small-molecule microarray, fluorescence 635/667 nm, 0.5 µg/mL protein (AID 1183)
Settings: small-molecule microarray binding, fluorescence 635 nm; higher = more signal

Point of comparison: COCCOC(=O)N1C(=O)[C@@]2(c3cc(C#Cc4ccc(OC)cc4)ccc31)[C@H](C(=O)N1CCN(c3ncccn3)CC1)[C@H]1C(=O)O[C@H](c3ccccc3)[C@H](c3ccccc3)N1[C@@H]2c1ccc(OCCO)cc1, composite z-score 0.43. Against it:
- N#Cc1ccc(NN2C(C(O)c3cccc4ccccc34)C=CC3C(=O)N(c4ccccc4)C(=O)C32)cc1 (centres undefined) — higher, 0.684
- COC(=O)C1=CCC(c2cccc(Cl)c2)O1 (centres undefined) — higher, 0.45
- COCCCNC(=O)[C@@]1(CCS(=O)(=O)c2ccccc2)N=C(c2ccc(OCCCO)cc2)O[C@H]1c1ccccc1 — higher, 0.875
- CN(C)CCCNC(=O)[C@@H]1c2ccccc2C(=O)N(Cc2cc(F)cc(C(F)(F)F)c2)[C@H]1c1ccc(CO)cc1 — lower, -0.0306
- CCCC[C@@H](O)C1=C(C)C[C@H]2C(=O)N(Cc3ccccc3)C(=O)[C@H]2[C@H]1CO — higher, 0.576
- CC(C)OC(=O)C=C1C[C@@H](c2ccc(C#N)cc2)O[C@@H](c2ccc(C#N)cc2)O1 — higher, 0.865
- CN1C(=O)C2C(C1=O)C1C=C(CCCO)C2C(c2ccc(CN3CCCC3)cc2)N1C (centres undefined) — lower, -0.598
- COc1ccccc1CN1C(=O)c2ccccc2[C@@H](C(=O)NCC(F)(F)F)[C@@H]1c1ccc(CO)cc1 — higher, 0.561
